# KB-V1 MDR tox: kills drug-selected multidrug resistant KB-V1 cells; hit rate 3.4% among 400,000; Potency, µM (top dose mostly 46.1 µM), most hits filed as cytotoxic; KB-V1 MDR cells viability, CellTiter-Glo, 72 h; note: nearly all actives have a fitted effect of over 60% in size
#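 Readout: CellTiter-Glo luminescence, 10 min after addition. Cells: KB-V1 MDR subline, 72 h at 37 degrees C with compound. Analysis: corrected, normalized data fitted to concentration-effect curves.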
# TDP1 cell CPT: growth inhibition of DT40 Tdp1-/-;hTDP1 cells with camptothecin (screen for TDP1 inhibitors). Potency, µM (titrated, usually from 46.2 µM), inactives show at the top dose activity change, negative = growth inhibition, hits mostly inhibitors. AID 686979. hit rate 12% among 420,000. chicken DT40 Tdp1-/-;hTDP1 cells + 20 nM CPT, ATP luminescence, 48 h; note: nearly all actives have a fitted effect of over 55% in size
#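 Chicken DT40 Tdp1-/- cells stably complemented with human TDP1 were seeded at 400 cells/well in medium containing 20 nM camptothecin, exposed to pin-transferred compounds, and grown at 37 °C for at least 48 hr. Viability was read as ATP luminescence.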
# KB-3-1 cytotox: KB-3-1 parental cell cytotoxicity; KB-3-1 viability, CellTiter-Glo ATP luminescence, 72 h; Potency, µM (doses to about 46.1 µM), most hits filed as cytotoxic; hit rate 1.4% among 400,000; AID 1347075; note: nearly all actives have a fitted effect of over 60% in size
#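 Multi-concentration cytotoxicity screen in KB-3-1 cells grown in DMEM lacking phenol red with 10% FBS. After 72 h at 37 °C with compound, ATP-dependent luminescence was recorded.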
# HT1080 IDH1KD tx: toxicity to HT-1080 IDH1 knockdown cells (counter line); HT-1080 IDH1 knockdown viability, ATP luminescence, 48 h; Potency, µM (titrated, usually from 46.1 µM), inactives show top-dose activity, negative = toxicity, actives largely listed as cytotoxic; hit rate 2% among 360,000; AID 686971;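 note: 0% = DMSO wells and -100% = cell-free medium wells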
#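 Using the IDH1-knockdown HT-1080 line run in the same batch and compound series as the NT line, viability after 48 h at 37 °C was determined by CellTiter-Glo luminescence and expressed as % activity.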
# HT1080NT lethal: kills 2HG-producing HT-1080-NT fibrosarcoma cells | HT-1080-NT fibrosarcoma viability, CellTiter-Glo ATP luminescence, 48 h | Potency, µM (highest dose often 46.1 µM), without a hit: at the highest dose activity, negative = less viability, most hits filed as cytotoxic | hit rate 1.6% among 360,000;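 note: NT is the 2HG producing partner of a matched IDH1 knockdown line; 0% = DMSO-treated cells and -100% = media-only wells without cells; nearly all actives have a fitted effect of over 55% in size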
#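 Read-out is CellTiter-Glo luminescence after 10 minutes at room temperature, following 48 hours' compound treatment of HT-1080-NT cells (750 cells/well, RPMI, 5% FBS, 37 degrees C).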
# TDP1 cell noCPT: qHTS for Inhibitors of human tyrosyl-DNA phosphodiesterase 1 (TDP1): qHTS in cells in absence of CPT; DT40 Tdp1-/- hTDP1 cells, no CPT, ATP luminescence, 48 h; Potency, µM (doses to about 46.2 µM), inactives show top-dose activity change, negative = growth inhibition, usual class: inhibitors; hit rate 15% among 420,000; AID 686978, 2013; note: nearly all actives have a fitted effect of over 55% in size
#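 Readout: luminescence from CellTiter-Glo after 30 min in the dark at RT. Cells: DT40 Tdp1-/- with stable hTDP1, 400/well. Exposure: compounds alone, ≥48 hr, 37 °C.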
# * marks the source's active call; other numbers are inactive results; i = inactive; ? = inconclusive; nt = no result shown; [ ] = another dose, or the depositor's remark. Hits are enriched below; roughly 19% of the tested compounds scored in any of these assays. Calls come from the whole dose curve; as a rule, active = well fitted curve in the direction sought with a large enough effect; inconclusive = small, poorly fitted or top-dose-only effect, or another doubt; inactive = no such curve, though single readings can be large; an effect the other way counts as inactive or inconclusive. Unless noted, % is set by controls: 0 for no effect and ±100 for the full control effect; potency is the fitted concentration of half-maximal effect.
SMILES,KB-V1 MDR tox,TDP1 cell CPT,KB-3-1 cytotox,HT1080 IDH1KD tx,HT1080NT lethal,TDP1 cell noCPT
O=C(NCCCNC(=O)c1ccc(-c2cc(Cl)ccc2Cl)o1)c1cnccn1,i,?,i,-22.9%,-14.0%,?
COc1ccc(-c2cc(C(=O)Nc3ccccc3O)c3ccccc3n2)cc1OC,?,-29.5%,i,3.1%,-3.0%,?
CCc1nc(SCC(=O)N2c3ccccc3CC2C)c2c(C)c(C)sc2n1 (stereo unspecified),i,9.2µM*,i,?,6.31µM*,10.3µM*
CCC(=O)OCC(=O)[C@@]1(OC(=O)CC)[C@@H](C)C[C@H]2[C@@H]3CCC4=CC(=O)C=C[C@]4(C)[C@@]3(Cl)[C@@H](O)C[C@@]21C,?,23.7µM*,i,-19.0%,?,16.4µM*
O=C(Nc1cccc(-c2csc(Nc3ccc(Cl)cc3)n2)c1)c1cc([N+](=O)[O-])cc(C(F)(F)F)c1,i,18.4µM*,?,4.2%,1.4%,18.4µM*
CCN(CC(=O)Nc1ccccc1C(F)(F)F)C(=O)c1ccc(N2CCCC2=O)cc1,i,-4.0%,i,0.5%,-2.3%,?
CC(=O)Nc1ccc(C2=CC(=O)CC(C)(C)C2)cc1,i,?,i,6.6%,0.0%,-26.0%
CCOc1ccccc1NC(=O)Cn1c(=O)n(-c2ccc(C)c(C)c2)c(=O)c2oc3ccccc3c21,nt,-15.8%,nt,nt,nt,?
O=C(C[C@H]1C(=O)N(C2CCCCC2)C[C@@H]1Cc1ccccc1)Nc1ccccc1,?,?,?,-0.1%,-1.0%,15.8µM*
Cc1ccc(Cl)cc1Nc1nn2c(=O)c3ccc(C(=O)NC(C)c4ccccc4)cc3nc2s1 (stereo unspecified),i,6.51µM*,?,nt,nt,3.26µM*
COc1ccc(CC2(CO)CCN(Cc3cnc(-c4ccccc4C)nc3)CC2)cc1,?,?,?,-13.5%,1.6%,13µM*
Cc1cccn2c(=O)c(/C=C(\C#N)C(=O)NC3CCS(=O)(=O)C3)c(Oc3ccccc3Cl)nc12 (stereo unspecified),i,?,i,?,?,20.6µM*
COc1ccccc1CC(=O)Nc1sc2c(c1C(N)=O)CCCC2,i,-5.1%,i,?,?,-32.1%
COC(=O)c1ccc(CSc2ccc3nnc(-c4ccc(F)cc4)n3n2)o1,i,?,i,0.2%,-12.7%,20.6µM*
COC(=O)C1C(O)CC[C@@H]2CN3CCc4c([nH]c5ccccc45)C3C[C@@H]12 (stereo partly specified),nt,12.8%,nt,nt,nt,-0.2%
COc1ccccc1C1NC=C([N+](=O)[O-])C=C1[N+](=O)[O-] (stereo unspecified),i,-3.6%,i,-15.6%,-19.7%,-6.6%
COc1ccc(Cc2nc3ccc(C(=O)N(C)CCc4cnn(C)c4)cc3o2)cc1OC,?,?,?,-1.9%,-21.2%,8.2µM*
O=C(Oc1ccc(N(Cc2cccs2)C2=NS(=O)(=O)c3ccccc32)cc1)c1ccccc1,16.4µM*,?,i,-5.2%,-4.2%,23.1µM*
Cc1ccc(NC(=O)/C=C/c2ccc(C)o2)c(C)c1,i,?,i,nt,nt,?
CC1(C(=O)NS(=O)(=O)c2cccc(F)c2)CCN1C(=O)c1ccccc1CCc1ccccc1 (stereo unspecified),i,?,i,-9.3%,0.5%,-28.4%
O=C(CN1C(=O)COc2ccc(S(=O)(=O)N3CCCC3)cc21)NCCc1ccc(Cl)cc1,nt,?,nt,nt,nt,23.1µM*
Oc1ccc(-c2cc(-c3ccc(O)cc3)nc(-c3ccccc3)n2)cc1,i,?,i,?,11.6µM*,?
CCOc1ccc(NC(=O)c2c(NCc3cc(OC)c(OC)cc3OC)sc3c2CCCC3)cc1,i,?,i,nt,nt,?
COC(=O)C[C@H]1CC[C@@H](NC(=O)Nc2cccc(OC)c2)[C@@H](CO)O1,i,-1.0%,i,6.6%,21.0%,1.4%
COc1ccc(CCNc2ncnc3sc(C)cc23)cc1OC,?,0.581µM*,?,-6.0%,?,0.259µM*

# Bioassay records from PubChem.
